Source: PubChem BioAssay (NCATS)
The source made the active and inactive calls.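 The calls were made as follows: active = compounds whose dose series gives a full or clear partial fitted curve of increased nuclear translocation; inconclusive = weak partial curve or effect only at the top dose; inactive = no dose-dependent translocation response.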

These molecules were tested against Glucocorticoid receptor (Homo sapiens) (UniProt P04150) (assay: GR-GFP Redistribution (AID 450)). Details: U2OS GR-GFP nuclear translocation, laser cytometry, 2 h; series mostly up to 20.6 µM.
Glucocorticoid receptor (Homo sapiens), sequence (P04150 whole entry, looked up): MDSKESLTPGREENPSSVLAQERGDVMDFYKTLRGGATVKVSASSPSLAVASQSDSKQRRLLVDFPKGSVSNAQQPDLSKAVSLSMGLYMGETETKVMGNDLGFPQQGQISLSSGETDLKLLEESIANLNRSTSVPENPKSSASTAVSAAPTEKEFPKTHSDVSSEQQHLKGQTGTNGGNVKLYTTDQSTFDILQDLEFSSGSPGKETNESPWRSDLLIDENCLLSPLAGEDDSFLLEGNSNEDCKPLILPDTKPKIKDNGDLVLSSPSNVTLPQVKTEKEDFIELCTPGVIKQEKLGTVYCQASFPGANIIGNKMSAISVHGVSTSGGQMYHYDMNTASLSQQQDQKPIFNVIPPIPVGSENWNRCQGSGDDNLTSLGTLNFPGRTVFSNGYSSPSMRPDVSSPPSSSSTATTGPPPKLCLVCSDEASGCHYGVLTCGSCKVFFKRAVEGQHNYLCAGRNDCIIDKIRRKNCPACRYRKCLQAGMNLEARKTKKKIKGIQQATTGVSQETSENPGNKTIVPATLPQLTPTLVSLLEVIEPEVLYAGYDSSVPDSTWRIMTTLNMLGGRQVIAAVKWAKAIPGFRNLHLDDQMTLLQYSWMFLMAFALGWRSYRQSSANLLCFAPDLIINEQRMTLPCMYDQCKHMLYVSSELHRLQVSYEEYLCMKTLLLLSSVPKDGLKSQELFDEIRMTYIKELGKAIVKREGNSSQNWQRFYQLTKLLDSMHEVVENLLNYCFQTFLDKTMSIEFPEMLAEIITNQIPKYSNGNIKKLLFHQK
Potency is read from the fitted curve at half-maximal effect.

Potency, inactive:
COCc1[nH]nc2c1C(c1cccc(OC)c1)C(C#N)=C(N)O2 (stereo not given) > 20.6 µM
O=C(Nc1cccnc1)c1cccnc1 > 20.6 µM
CCN(CC)CCN1C(=O)C(=O)/C(=C(/O)c2ccc(F)cc2)C1c1cccnc1 (stereo not given) > 20.6 µM
COc1ccc(OC)c(C2C(C#N)=C(N)Oc3cc(C)n(Cc4ccccn4)c(=O)c32)c1 (stereo not given) > 20.6 µM
Cc1cc(C)n(C(=O)CSc2nc3ccccc3o2)n1 > 20.6 µM
Cc1nn(C)cc1/C=N/O > 20.6 µM
COC(=O)/C=c1/s/c(=C(/C#N)C(=O)N2CCOCC2)n(-c2ccccc2)c1=O > 20.6 µM
O=C(CC1SC2=NCCN2C1=O)Nc1ccccc1 (stereo not given) > 20.6 µM
Cc1c(/C(O)=C2/C(=O)C(=O)N(CCN3CCOCC3)C2c2cccnc2)cnn1-c1ccccc1 (stereo not given) > 20.6 µM
CCOC(=O)c1cc(CC)sc1NC(=O)C1CC1 > 20.6 µM
O=c1[nH]c(CN(CCO)CCO)nc2c1C1(CCCCC1)Cc1ccccc1-2 > 20.6 µM
CCCC(=O)Nc1sc2c(c1C#N)CCCC2 > 20.6 µM
CSc1nc2sc3c(c2c2nnnn12)CC(C)(C)OC3 > 20.6 µM
CC(=N\O)/C(CN(C)C)=N/O > 20.6 µM
O=C(C1=C(O)C(=O)N(CCCN2CCOCC2)C1c1ccccn1)c1cccs1 (stereo not given) > 20.6 µM
CNC(=O)c1ncnnc1N(C)C(=O)NCc1ccccc1 > 20.6 µM
CCOC(=O)CNC(=O)CNC(=O)c1ccc(OCC(C)C)cc1 > 20.6 µM
CC(C)Cn1cnc2c(c1=O)c1nc3ccccc3nc1n2Cc1ccc2c(c1)OCO2 > 20.6 µM
Cc1cccc(C)c1NC(=O)CSCC(=O)c1ccc(O)c(O)c1 > 20.6 µM
CCOC(=O)C1CCN(C(C)=C2C(=O)c3ccccc3C2=O)CC1
N#CC12CCCCC1CC1CCCCC1(C#N)N2Cc1ccccn1 (stereo not given) > 20.6 µM
Cc1nc2sc(C)c(C)c2c(=O)o1 > 20.6 µM
c1coc(-c2nnc3sc(-c4cccs4)nn23)c1 > 20.6 µM
O=C(OCCN1CCOCC1)c1ccc2c(c1)OCCO2 > 20.6 µM
CCSc1nnc(N(CCC(=O)O)CCC(=O)O)s1 > 20.6 µM
O=C(NC1CCS(=O)(=O)C1)N1CCCCC1 (stereo not given) > 20.6 µM
CCCCCOC(=O)Cc1c(C)nc(-c2ccccc2)[nH]c1=O > 20.6 µM
CCN(CC)c1nc(N2CCOCC2)c(C#N)c2c1CN(C)CC2 > 20.6 µM
O=C1OC(Nc2ccc(Br)cn2)c2ccccc21 (stereo not given) > 20.6 µM
COc1cccc(Cn2c(OCC3CCCO3)nc3c2c(=O)n(C)c(=O)n3C)c1 (stereo not given) > 20.6 µM
CCOC(=O)c1[nH]c2ccc(C)cc2c1N > 20.6 µM
O=c1[nH]nc2n1CCCCC2 > 20.6 µM
Cc1cccc(N2C(=O)CC(N3CCN(Cc4ccc(Cl)cc4)CC3)C2=O)c1 (stereo not given) > 20.6 µM
O=C(O)CN(c1ccccc1)C1SC(=O)NC1=O (stereo not given) > 20.6 µM
CCOC(=O)c1[nH]c2ccc(C)cc2c1N=CN(CC)CC > 20.6 µM
CCOC(=O)C(C)Oc1nc(Oc2ccccc2)nc(N(C)C)n1 (stereo not given) > 20.6 µM
Cn1ncc2nc[nH]c(=O)c21 > 20.6 µM
N#Cc1c(N)nc(SCC(=O)NCCc2ccccc2)c(C#N)c1-c1cccs1 > 20.6 µM
Cn1c(NCc2ccccc2)nc2c1c(=O)n(Cc1ccccc1)c(=O)n2C > 20.6 µM
CC(NC(=O)Nc1ncccn1)(C(F)(F)F)C(F)(F)F > 20.6 µM
